Cruzain Triton – qHTS Assay for Promiscuous and Specific Inhibitors of Cruzain (with detergent). Cruzipain (Trypanosoma cruzi), P25779. purified cruzain, Z-FR-AMC fluorescence, 0.01% Triton. Potency, µM, inactives show max response, negative = inhibition, hits mostly inhibitors. 0.43% of 200,000 active. AID 1478, 2009;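 note: plate controls were neutral wells for no effect and buffer without enzyme for full effect; nearly all actives have a fitted effect of over 40% in size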
Target sequence (P25779 123-467 limits assumed): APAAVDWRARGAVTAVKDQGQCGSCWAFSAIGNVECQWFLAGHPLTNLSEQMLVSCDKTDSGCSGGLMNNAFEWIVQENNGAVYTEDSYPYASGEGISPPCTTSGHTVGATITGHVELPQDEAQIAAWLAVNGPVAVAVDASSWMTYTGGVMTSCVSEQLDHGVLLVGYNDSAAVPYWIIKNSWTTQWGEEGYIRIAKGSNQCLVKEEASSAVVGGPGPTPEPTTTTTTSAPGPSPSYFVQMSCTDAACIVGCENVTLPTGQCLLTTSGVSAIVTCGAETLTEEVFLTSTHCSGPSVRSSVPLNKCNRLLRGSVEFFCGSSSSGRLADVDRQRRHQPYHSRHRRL
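In this qHTS format, compounds are incubated with 1.5 nM cruzain for 15 min at room temperature before 2 uM Z-FR-AMC is added. Release of AMC is followed at 360/450 nm, and progress is taken as the 60 s fluorescence difference.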
Cruzain noTriton – qHTS Assay for Promiscuous and Specific Inhibitors of Cruzain (without detergent); Cruzipain (Trypanosoma cruzi), P25779; purified cruzain, Z-FR-AMC fluorescence, no detergent; Potency, µM, without a hit: max response, negative = inhibition, usual class: inhibitors; 2.3% of 200,000 active;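 note: plate controls were enzyme without inhibitor for no effect and buffer without enzyme for full effect; nearly all actives have a fitted effect of over 40% in size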
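Purified cruzain at 1.5 nM, pre-incubated 15 min with compound at room temperature in 100 mM sodium acetate pH 5.5, 5 mM DTT, 0.00005% Triton X-100. Reaction started with 2 uM Z-FR-AMC; AMC fluorescence increase over 60 s gives rate.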
Numbers without * were called inactive; ? = inconclusive; ! = a repeat was not active. An excerpt weighted towards active compounds, which were near 2.6% of everything screened. Calls come from the whole dose curve; as a rule, active = well fitted curve in the direction sought with a large enough effect; inconclusive = small, poorly fitted or top-dose-only effect, or another doubt; inactive = no such curve, though single readings can be large; an effect the other way counts as inactive or inconclusive. Potency is the fitted concentration of half-maximal effect.

SMILES | Cruzain Triton | Cruzain noTriton
O=C(CN1CCN(c2nc(-c3ccc(F)cc3)cs2)CC1)Nc1ccc2c(c1)OCO2 | -5% | 25µM*
CCOc1cc(S(=O)(=O)NCCc2c(C)[nH]c3ccc(C)cc23)ccc1Br | -13% | -7%
Cc1cc(-c2ccccc2)n2nc(-c3cccc(Br)c3)cc2n1 | -4% | ?
CCSc1nnc(NC(=O)c2csc3c2CCCC3)s1 | 3% | ?
COc1cc(NS(=O)(=O)c2ccc(Nc3nc(-c4cccc([N+](=O)[O-])c4)cs3)cc2)nc(OC)n1 | -9% | 32µM*
COc1ccc(-c2cc3c(=O)n(CC(=O)Nc4ccc(Br)c(C)c4)ccn3n2)cc1OC | -1% | 3%
CCc1nn2c(=O)cc(COC(=O)c3cccs3)nc2s1 | -3% | -1%
CCCCCc1c2c(cc(O)c1C(=O)O)OC(=O)c1cc(C(=O)CCCC)c(OC)cc1O2 | 18µM* | ?
COc1ccccc1OCCSc1nc(-c2ccc(C(C)(C)C)cc2)nc2cc(=O)[nH]n12 | -6% | -9%
CCC(CC)C(=O)Nc1nc(-c2ccc3c(c2)CCN3C(=O)C2CC2)c(C)s1 | -7% | -2%
Cc1nnc(-c2ccc(Oc3ccc(Br)cc3)c([N+](=O)[O-])c2)o1 | -3% | 4%
CCC(C)c1ccc(OCCn2cc(/C=N/NC(=O)CSc3nnc(C)s3)c3ccccc32)cc1 (configuration not stated) | 1% | 4µM*
N#Cc1c(N)nc(SCC(=O)C23CC4CC(CC(C4)C2)C3)c(C#N)c1-c1ccc(Cl)cc1 | 3% | 4µM*
COc1ccc(-c2cc(C(=O)Nc3cccc(C(C)=O)c3)no2)cc1 | 0% | 20µM*
COC(=O)C(NC(=O)CC(C)C)(Nc1nc2c(s1)CCCC2)C(F)(F)F (configuration not stated) | 0% | -3%
CCCc1nn2c(=O)cc(COC(=O)c3ccc(NC(=O)COc4ccccc4F)cc3)nc2s1 | 2% | 4%
Cc1ccc2nc(N(Cc3cccnc3)C(=O)c3ccco3)sc2c1 | 1% | ?
Cc1cccc(NC(=O)CN2C(=O)N/C(=C\c3ccc(N4CCOCC4)cc3)C2=O)c1 | -4% | -21%
O=C1C(Nc2ccccc2)=C(N2CCCCC2)C(=O)c2ccccc21 | -12% | -22%
COc1cc(/C=C(/C#N)c2ccc(C)cc2)ccc1Oc1ccc([N+](=O)[O-])cn1 | 5% | 25µM*
COC(=O)c1ccn(-c2nc(-c3ccc(Cl)cc3)cc(C(F)(F)F)n2)n1 | -4% | 0%
CCCCOc1ccc(Cn2c(=O)sc3ccccc32)cc1 | -7% | -24%
COc1cccc(CNS(=O)(=O)c2ccc(-c3cc(C(F)(F)F)on3)s2)c1 | -9% | -5%
O=C(Nc1ccccc1-c1nc2ccccc2[nH]1)c1ccc(S(=O)(=O)N2CCCCC2)cc1 | -4% | 10µM*
CCCCC/C=C\C[C@@H](O)/C=C/C=C/C=C/[C@@H](O)CCCC(=O)O | 3% | -4%
SMILES | Cruzain Triton | Cruzain noTriton
CCOC(=O)c1ccc(NC(=O)c2cc3sccc3n2Cc2ccc(Cl)cc2)cc1 | 2% | 10µM*
O=C(c1ccccc1)c1c2c(cc3sc4ccccc4[n+]13)-c1cccc3cccc-2c13 | -23% | 25µM*
NC(=O)C1(N2CCCCC2)CCN(C(=O)Nc2ccc(F)cc2F)CC1 | -1% | ?
O=C(CN1C(=O)c2ccccc2S1(=O)=O)c1ccccc1 | -4% | -16%
CC(C)c1cccc2nc3c(c([Si](C)(C)C)c12)Cn1c-3cccc1=O | -13% | ?
O=C(CO/N=C/c1cccc([N+](=O)[O-])c1)NC1CCCCCC1 | -1% | 4%
CCCCCCCN[C@H]1CCC[C@@H]1CCCCCCC(=O)O | 3% | -4%
Cc1cccc(C)c1OCC(=O)N=Nc1c(O)[nH]c2ccc(Br)cc12 | 2% | -23%
NC(=O)c1c(N)sc2c1CCCC2 | -22% | 20µM*
Cc1ccc(-n2nc(-c3ccc(F)cc3)c3cnc4cc5c(cc4c32)OCO5)cc1C | -2% | 4%
CCCc1cc(=O)oc2c(CN3CCCC3)c(O)c(Cl)cc12 | 32µM* | ?
COc1ccc2c(c1)C(=O)[C@H](OC(=O)NCc1ccc3c(c1)OCO3)[C@@H](c1ccc(OC)c(Br)c1)O2 | -6% | -6%
Cc1sc(NC(=O)c2cccc([N+](=O)[O-])c2)c(C(N)=O)c1-c1ccc(C(C)(C)C)cc1 | 4% | 13µM*
CSc1cccc(NC(=O)C2CCN(S(=O)(=O)c3ccc4[nH]c5c(c4c3)CCCCC5)CC2)c1 | 3% | 13µM*
O=C(O)c1cc(=O)[nH]c(SCc2ccccc2)n1 | -8% | 11%
